ssDAF12 agonist = S. stercoralis DAF-12 activation, primary screen; actives 1% (n = 370,000); HEK293 ssDAF-12/GRIP1 lit1-tk-luc reporter, luminescence; % of 3 µM dafachronic acid response; activation, % at 6.8 µM;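 active = activation above the mean over all tested compounds plus 3 SD, cut at about 0.9% in these data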
DAX1 inh-1 = inhibitors of DAX1 repression of SF-1 activated StAR promoter; actives 1.1% (n = 370,000); HEK293T StAR-luciferase reporter, SF-1/DAX-1 repression relief; inhibition, % at 6.8 µM; AID 652010;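 active = inhibition above the mean over all tested compounds plus 3 SD, cut at about 3.6% in these data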;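 note: higher inhibition means more luminescence from relief of DAX-1 repression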
DAX1 inh-2 = inhibitors of human orphan nuclear receptor DAX1 (NR0B1). actives 0.99% (n = 340,000). inhibition, % at 6.75 µM. HEK293 Gal4-DAX1 luciferase reporter, luminescence. AID 504766;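 active = inhibition above the mean over all tested compounds plus 3 SD, cut at about 4.2% in these data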;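 note: inhibition shows as a rise in luminescence from relieved DAX1 repression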
Target sequence (P51843 207-470 limits assumed): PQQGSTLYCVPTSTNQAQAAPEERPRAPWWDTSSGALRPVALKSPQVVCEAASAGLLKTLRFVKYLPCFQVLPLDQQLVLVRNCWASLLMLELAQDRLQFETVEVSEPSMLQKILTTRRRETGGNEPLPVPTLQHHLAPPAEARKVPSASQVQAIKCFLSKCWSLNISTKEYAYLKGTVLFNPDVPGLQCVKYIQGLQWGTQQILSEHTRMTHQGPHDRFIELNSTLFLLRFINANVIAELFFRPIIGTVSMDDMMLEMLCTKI
hcDAF-12 act = activators of H. contortus DAF-12 nuclear receptor | activation, % at 6.8 µM | actives 1.4% (n = 370,000) | HEK293 hcDAF-12 lit1-tk-luc reporter, luminescence; 0% DMSO, 100% Δ7-dafachronic acid;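 active = activation above the mean of all tested compounds plus 3 SD, cut at about 5.5% in these data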
hgDAF12 agonist = activates the H. glycines DAF-12 receptor ligand-binding domain; activation, % at 6.8 µM; actives 1.8% (n = 370,000); HEK293 GAL4-hgDAF12 UAS-luciferase reporter, agonist luminescence; normalized to butyrate control; AID 687014;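 active = activation above a cutoff set at the mean of all screened compounds plus 3 SD, cut at about 10% in these data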
Numbers stand for hits. An excerpt weighted towards active compounds, which were near 4.1% of everything screened.

What do the screens show for `N#CCOc1ccccc1/C=C/c1nc2ccccc2c(=O)[nH]1`?
ssDAF12 agonist: inactive; DAX1 inh-1: inactive; DAX1 inh-2: inactive; hcDAF-12 act: inactive; hgDAF12 agonist: inactive

Results for CC(=O)c1cccc(NC(=S)NCCC2=CCCCC2)c1 ?
ssDAF12 agonist: inactive; DAX1 inh-1: inactive; DAX1 inh-2: inactive; hcDAF-12 act: inactive; hgDAF12 agonist: inactive

Results for O=C(COc1ncnc2ccccc12)c1ccc(Cl)cc1 ?
ssDAF12 agonist: inactive; DAX1 inh-1: inactive; DAX1 inh-2: inactive; hcDAF-12 act: inactive; hgDAF12 agonist: 11

What do the screens show for `O=C(CN1C(=O)C2CCCCC2C1=O)OCn1nnc2ccccc2c1=O` (centres undefined)?
ssDAF12 agonist: inactive; DAX1 inh-1: inactive; DAX1 inh-2: 6.4; hcDAF-12 act: inactive; hgDAF12 agonist: inactive

Results for C[C@H](O)[C@@H]1CN2CCc3c([nH]c4ccccc34)[C@@H]2C[C@@H]1N(C)CC1CCCCC1 ?
ssDAF12 agonist: inactive; DAX1 inh-1: inactive; hcDAF-12 act: inactive; hgDAF12 agonist: inactive

How did CN(C)c1ccc(NC(=O)CN2CCc3ccccc3C2)cc1 do in these assays?
ssDAF12 agonist: inactive; DAX1 inh-1: inactive; DAX1 inh-2: inactive; hcDAF-12 act: 5.7; hgDAF12 agonist: inactive

Results for O=C(CSc1nnc(COc2ccccc2)n1Cc1ccco1)Nc1ccc2c(c1)OCO2 ?
ssDAF12 agonist: inactive; DAX1 inh-1: inactive; hcDAF-12 act: inactive; hgDAF12 agonist: inactive

How did Cc1ccc(NC(=O)Cc2ccc(OC(F)F)cc2)c(S(=O)(=O)N2CCOCC2)c1 do in these assays?
ssDAF12 agonist: inactive; DAX1 inh-1: inactive; hcDAF-12 act: inactive; hgDAF12 agonist: inactive

How did Cc1ccc(NC(=O)CCCc2ccccc2)nc1 do in these assays?
ssDAF12 agonist: inactive; DAX1 inh-1: 3.8; DAX1 inh-2: inactive; hcDAF-12 act: inactive; hgDAF12 agonist: inactive

How did CNc1ncn(-c2c(C)cccc2C)c(=O)n1 do in these assays?
ssDAF12 agonist: inactive; DAX1 inh-1: inactive; hcDAF-12 act: inactive; hgDAF12 agonist: inactive

What do the screens show for `O=c1c2ccccc2nnn1COc1ccc(F)cc1Cl`?
ssDAF12 agonist: inactive; DAX1 inh-1: inactive; DAX1 inh-2: inactive; hcDAF-12 act: inactive; hgDAF12 agonist: inactive

Results for O=C(COC(=O)CNC(=O)c1ccc(Cl)c([N+](=O)[O-])c1)NC(=O)c1ccccc1 ?
ssDAF12 agonist: inactive; DAX1 inh-1: inactive; DAX1 inh-2: inactive; hcDAF-12 act: inactive; hgDAF12 agonist: inactive

What do the screens show for `Cc1n(-c2ccccc2)c2ccc(Cl)cc2[n+]1CCO`?
ssDAF12 agonist: inactive; DAX1 inh-1: inactive; DAX1 inh-2: inactive; hcDAF-12 act: inactive; hgDAF12 agonist: 12

What do the screens show for `Cc1ccc(S(=O)(=O)N(C)[C@H]2C[C@H]3c4cc(N5CCOCC5)ccc4CCN3C[C@H]2[C@H](C)O)cc1`?
ssDAF12 agonist: inactive; DAX1 inh-1: inactive; hcDAF-12 act: inactive; hgDAF12 agonist: inactive

How did Cn1c(=O)oc2cc(S(=O)(=O)N3CCN(c4ccccc4)CC3)ccc21 do in these assays?
ssDAF12 agonist: 2.6; DAX1 inh-1: inactive; DAX1 inh-2: inactive; hcDAF-12 act: inactive; hgDAF12 agonist: inactive

Results for N/C(=N\NC(=O)c1ccccc1)c1cc2ccccc2oc1=O ?
ssDAF12 agonist: inactive; DAX1 inh-1: inactive; DAX1 inh-2: inactive; hcDAF-12 act: inactive; hgDAF12 agonist: 12.2

Results for O=[N+]([O-])c1ccc(/C=N/N2CCCCC2)cc1 ?
ssDAF12 agonist: inactive; DAX1 inh-1: inactive; DAX1 inh-2: 4.4; hcDAF-12 act: inactive; hgDAF12 agonist: inactive

Results for Cc1ccc(C(=O)NC2CCN(CC(=O)NCc3cccs3)CC2)cc1 ?
ssDAF12 agonist: inactive; DAX1 inh-1: inactive; DAX1 inh-2: inactive; hcDAF-12 act: inactive; hgDAF12 agonist: inactive

How did COc1ccc(CCC(=O)NCCOc2ccccc2Cl)cc1 do in these assays?
ssDAF12 agonist: inactive; DAX1 inh-1: inactive; DAX1 inh-2: inactive; hcDAF-12 act: inactive; hgDAF12 agonist: inactive

How did O=S1(=O)N[C@H](Cc2ccccc2)COc2cccc(NCCO)c21 do in these assays?
ssDAF12 agonist: inactive; DAX1 inh-1: inactive; hcDAF-12 act: inactive; hgDAF12 agonist: inactive

What do the screens show for `CCCOc1cccc(C(=O)Nc2ccc(Br)cc2F)c1`?
ssDAF12 agonist: inactive; DAX1 inh-1: inactive; DAX1 inh-2: inactive; hcDAF-12 act: inactive; hgDAF12 agonist: 11

What do the screens show for `O=C(C[n+]1cccc2ccccc21)c1ccc([N+](=O)[O-])cc1`?
ssDAF12 agonist: 1.3; DAX1 inh-1: inactive; DAX1 inh-2: inactive; hcDAF-12 act: inactive; hgDAF12 agonist: inactive

Results for COc1ncnc2c1ncn2CCCN(CCCc1ccccc1)CCCn1cnc2c(OC)ncnc21 ?
ssDAF12 agonist: inactive; DAX1 inh-1: inactive; DAX1 inh-2: inactive; hcDAF-12 act: inactive; hgDAF12 agonist: inactive

What do the screens show for `CCOC(=O)N1CCC(=NNc2nc3ccccc3s2)CC1`?
ssDAF12 agonist: inactive; DAX1 inh-1: inactive; DAX1 inh-2: inactive; hcDAF-12 act: 5.8; hgDAF12 agonist: inactive

What do the screens show for `Cc1ccc(C(=O)N2CCN(c3ccccc3)CC2)cc1C`?
ssDAF12 agonist: inactive; DAX1 inh-1: inactive; DAX1 inh-2: inactive; hcDAF-12 act: inactive; hgDAF12 agonist: inactive

How did CN(C)S(=O)(=O)c1ccc(N2CCCC2)c(C(=O)Nc2nc3ccccc3s2)c1 do in these assays?
ssDAF12 agonist: 1.9; DAX1 inh-1: inactive; DAX1 inh-2: inactive; hcDAF-12 act: inactive; hgDAF12 agonist: inactive

Results for CCOC(=O)[C@@]12CCCC=C1N(CCc1ccc(Cl)cc1)C(=O)[C@H]2CC(=O)NCCCCc1ccccc1 ?
ssDAF12 agonist: inactive; DAX1 inh-1: inactive; hcDAF-12 act: inactive; hgDAF12 agonist: inactive

What do the screens show for `O=C(O)Cc1sc(Nc2ccccc2)nc1-c1ccc(Cl)cc1`?
ssDAF12 agonist: inactive; DAX1 inh-1: inactive; DAX1 inh-2: inactive; hcDAF-12 act: inactive; hgDAF12 agonist: 11

Results for CC(=O)c1ccc(NC(=O)CN2C(=O)/C(=C/C=C/c3ccccc3)SC2=S)cc1 ?
ssDAF12 agonist: inactive; DAX1 inh-1: inactive; DAX1 inh-2: inactive; hcDAF-12 act: 6.5; hgDAF12 agonist: inactive

What do the screens show for `O=C(NN=C1CCCCCC1)c1ccc2c(c1)OCO2`?
ssDAF12 agonist: inactive; DAX1 inh-1: inactive; DAX1 inh-2: inactive; hcDAF-12 act: inactive; hgDAF12 agonist: inactive

How did COc1ccccc1NC(=S)NCCc1ccc(S(N)(=O)=O)cc1 do in these assays?
ssDAF12 agonist: inactive; DAX1 inh-1: inactive; DAX1 inh-2: inactive; hcDAF-12 act: 5.9; hgDAF12 agonist: inactive

How did CCCCCn1nc(C)c(/C=N/NC(=O)c2ccoc2C)c1C do in these assays?
ssDAF12 agonist: inactive; DAX1 inh-1: 3.6; DAX1 inh-2: inactive; hcDAF-12 act: inactive; hgDAF12 agonist: 12.6

What do the screens show for `O=C1CS/C(=C/C(=O)c2ccccc2)N1`?
ssDAF12 agonist: inactive; DAX1 inh-1: inactive; DAX1 inh-2: inactive; hcDAF-12 act: inactive; hgDAF12 agonist: inactive

How did O=C(NCCCN1CCOCC1)C(=O)N/N=C/c1ccc2c(c1)OCO2 do in these assays?
ssDAF12 agonist: inactive; DAX1 inh-1: inactive; DAX1 inh-2: 4.4; hcDAF-12 act: inactive; hgDAF12 agonist: inactive

How did Cc1cccc(N(C)c2cc(-c3ccc(F)cc3)nc3ccnn23)c1 do in these assays?
ssDAF12 agonist: inactive; DAX1 inh-1: inactive; hcDAF-12 act: inactive; hgDAF12 agonist: inactive

Results for N/C(=N\OC(=O)COc1ccc(Br)cc1Cl)c1cccnc1 ?
ssDAF12 agonist: inactive; DAX1 inh-1: inactive; DAX1 inh-2: inactive; hcDAF-12 act: inactive; hgDAF12 agonist: 12

Compound activity: PubChem, The Scripps Research Institute Molecular Screening Center
